Rows were chosen to be rich in hits. Some 7.3% of all compounds tested hit in one or more screens of this group.
Rab9 prom act: qHTS Assay for Rab9 Promoter Activators. Huh7 Rab9 promoter-luciferase reporter, luminescence, 24 h. Potency, µM (top dose mostly 9.22 µM), actives largely listed as activators. actives 2.8% (n = 320,000); further: nearly all actives have a fitted effect of over 60% in size
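Luminescence read-out: Huh7 cells stably expressing Rab9-luciferase, treated 24 h with compound at 37 °C, then lysed with luciferase reagent for 10 min at ambient before reading.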
NPC1 promoter act: qHTS Assay for NPC1 Promoter Activators | AID 485313, 2010 | actives 2.4% (n = 320,000) | Huh7 NPC1 promoter luciferase reporter, 24 h | Potency, µM (series often up to 9.22 µM), most hits filed as activators; further: nearly all actives have a fitted effect of over 60% in size
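Quantitative HTS used a cell-based reporter: Huh7 cells stably bearing the NPC1 promoter upstream of luciferase were treated with compounds for 24 h, and promoter activation was read as luminescence.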
SMN2 splice up: qHTS Assay for Enhancers of SMN2 Splice Variant Expression; HEK293 SMN2-luciferase splicing reporter, luminescence, 30-36 h; Potency, µM (doses to about 46.1 µM), actives largely listed as activators; actives 2.8% (n = 210,000); AID 1458, 2008; further: nearly all actives have a fitted effect of over 55% in size
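HEK293 cells carry an SMN2 […]–luciferase reporter in which exon 7 inclusion puts luciferase in frame. Cells were plated 10-12 h before compound addition, then incubated 30-36 h at 37C. ONE-Glo luminescence was read; sodium butyrate at 4.5 mM final served as control.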
KinaseGlo FLuc: Counterscreen for Luciferase (Kinase-Glo TM) Inhibition | actives 0.28% (n = 200,000) | Potency, µM (series often up to 38.3 µM), usual class: inhibitors | Kinase-Glo luciferase, ATP luminescence, 8 min | Luciferin 4-monooxygenase (Photuris pensylvanica), Q27757 | AID 1379, 2008; further: nearly all actives have a fitted effect of over 60% in size
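Compounds were added to a substrate mix at pH 7.2 (50 mM imidazole, 10 uM ATP, within the enzyme's linear range), followed by Kinase-Glo detection reagent; luminescence was measured after 8 minutes at ambient temperature.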
FLuc modulator: qHTS profiling assay for firefly luciferase inhibitor/activator using purifed enzyme and Km concentrations of substrates (counterscreen for miR-21 project); actives 6.9% (n = 360,000); Luciferin 4-monooxygenase (Photinus pyralis), P08659; Potency, µM (titrated, usually from 57.5 µM), usual class: inhibitors; purified FLuc, Km substrates, luminescence inhibition; further: nearly all actives have a fitted effect of over 55% in size
Target sequence (P08659 whole entry, looked up): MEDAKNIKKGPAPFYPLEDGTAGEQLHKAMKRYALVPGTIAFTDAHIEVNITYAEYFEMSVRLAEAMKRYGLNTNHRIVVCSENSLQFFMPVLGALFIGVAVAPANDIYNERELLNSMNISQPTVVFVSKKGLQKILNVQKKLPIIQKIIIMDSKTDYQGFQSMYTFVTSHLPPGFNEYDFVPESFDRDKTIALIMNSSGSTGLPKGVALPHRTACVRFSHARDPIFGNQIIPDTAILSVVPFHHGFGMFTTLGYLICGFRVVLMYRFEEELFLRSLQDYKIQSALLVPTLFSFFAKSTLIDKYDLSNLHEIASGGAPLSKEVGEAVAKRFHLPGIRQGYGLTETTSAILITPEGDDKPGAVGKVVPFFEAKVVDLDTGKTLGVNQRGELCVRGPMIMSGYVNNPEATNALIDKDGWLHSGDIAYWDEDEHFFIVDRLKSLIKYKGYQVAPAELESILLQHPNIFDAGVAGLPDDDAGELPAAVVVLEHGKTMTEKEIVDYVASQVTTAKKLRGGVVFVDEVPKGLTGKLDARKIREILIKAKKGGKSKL
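Purified P. pyralis luciferase (10nM final) with 10uM D-luciferin and 10uM ATP (Km levels) in 50mM Tris acetate pH 7.5, 10mM Mg acetate, 0.01% Tween-20, 0.05% BSA; qHTS 6-point titration, ~60 µM downward; luminescence read.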
Hits are given with their value; n = inactive; u = inconclusive; x = no result given; [ ] = remark or other dose. The call rests on the fitted dose curve; in most records, active means well fitted curve in the direction sought with a large enough effect; inconclusive means small, poorly fitted or top-dose-only effect, or another doubt; inactive means no such curve, though single readings can be large; an effect the other way counts as inactive or inconclusive.

SMILES	Rab9 prom act	NPC1 promoter act	SMN2 splice up	KinaseGlo FLuc	FLuc modulator
Cc1ccc(CN2C(=O)CN(C3CCC(C)CC3)C(=O)C2c2ccc(F)cc2)cc1 (stereo not drawn)	x	x	x	x	n
CC(C)(C)c1ccc(C(=O)Nc2cccc3ncccc23)cc1	n	n	x	x	13.5µM
CCOC(=O)c1ccc(OS(=O)(=O)c2ccccc2)c(OC)c1	2.82µM	2.82µM	11.2µM	n	7.57µM
CCOc1ccc(-c2cc(CCCC(=O)NCCc3ccc(Cl)cc3)no2)cc1	x	x	n	x	u
O=C(O/N=C\c1ccc(N2CCCCC2)c([N+](=O)[O-])c1)c1ccc(Cl)cc1Cl	n	n	n	n	n
Cc1cc(C)nc(-n2nc(C)c3c2N(Cc2ccccc2F)C(=O)CC3c2ccc(Cl)cc2)n1 (stereo not drawn)	x	x	x	x	n
CCc1ccccc1NC(=O)CSc1ncc(S(=O)(=O)c2ccccc2)c(N)n1	x	x	x	x	n
Oc1[nH]c2ccccc2c1/C=N/c1nccs1	u	u	u	n	12µM
COC(=O)C(Cc1ccc(O)cc1)NC(=O)c1ccc2c(c1)OCCO2 (stereo not drawn)	n	n	x	x	1.35µM
CCN(CC)c1ccc2cc(C(N)=O)c(=N)oc2c1	n	n	n	n	24µM
COC(=O)c1ccccc1NC(=O)Cc1nc(-c2ccc(OC)cc2)no1	x	x	x	x	n
CCN1CCN(c2ccc(N=Cc3ccccc3O)cc2)CC1	n	n	n	n	21.3µM
Cc1ccc(C(=O)N/C(=C/c2ccco2)C(=O)OCN2C(=O)c3ccccc3C2=O)cc1	n	n	n[1.84 µM]	n	11µM
O=C(Cn1nnc2ccccc21)OCC(=O)c1ccc(Cl)cc1	n	n	x	x	u
C/C(=N\N1C(=O)c2ccccc2NC1c1ccco1)c1ccccc1O (stereo not drawn)	0.35µM	u	4µM	n	u
CC(N)=NCCCC(N)C(=O)O (stereo not drawn)	x	x	n	n	x
COC(=O)Nc1ccc(SCC(=O)c2ccccc2)cc1	u	n	n	n	19µM
COc1cccc(C(=O)NNC(=O)c2ccccc2)c1	3.55µM	2.51µM	x	x	u
CCN(CC)S(=O)(=O)c1ccc(-c2cn3cc(Cl)ccc3n2)cc1	n	n	x	x	u
C[N+](C)(C)CC(=O)N/N=C\c1ccncc1	x	x	n[9.22 µM]	n[7.66 µM]	x
Cc1cccc(CS(=O)(=O)Cc2ccc(C(=O)NCc3ccc(Cl)cc3)o2)c1	x	x	x	x	n
COc1ccc(/C=N/c2c(-c3ccco3)nc3ccccn23)cc1OC	u	u	n	u	0.43µM
Cc1ccc2oc(C(=O)Nc3cccc(Cl)c3)cc(=O)c2c1	x	x	n	x	n
COCCN1C(=O)N[C@@H](CCc2ccccc2)C(C(=O)OC)=C1C	x	x	n	n	x
N/C(=N\OC(=O)c1ccc2ccccc2c1)c1ccc(Br)cc1	n	n	u	n	n
SMILES	Rab9 prom act	NPC1 promoter act	SMN2 splice up	KinaseGlo FLuc	FLuc modulator
COc1ccc(C(=O)Nc2ccc3ccccc3n2)c(OC)c1OC	u	u	x	x	0.21µM
CCOc1ccccc1OCC(=O)Nc1nc2ccccc2[nH]1	n	n	n	n	15µM
CCCCCOc1ccc(Cn2c(=O)oc3ccc(C)cc32)cc1OC	x	x	n	x	n
N#CC(C#N)=C(N)/C(C#N)=C/c1ccc2[nH]ccc2c1	x	x	n	x	x
CCOc1ccccc1C(=O)N1CCc2cc(OC)c(OC)cc2C1COc1ccc(OC)cc1 (stereo not drawn)	x	x	x	x	n
CCCCCn1c(=O)[nH]c2cc(C(=O)NCc3ccc(F)cc3)ccc2c1=O	x	x	n	x	n
Cn1cccc1C(=O)NC1CCCCCC1	2.2µM	u	x	x	17µM
COc1cccc(-n2c(=O)c3cc(OC)c(OC)cc3n(CC(=O)Nc3ccccc3)c2=O)c1	x	x	n	x	n
Cc1ccc2c(=O)cc(C(=O)Nc3c(C)n(C)n(-c4ccccc4)c3=O)oc2c1C	x	x	n	x	n
CC(C)c1ccc(CNc2ccc3c(c2)ncn3C)cc1	3.5µM	3.2µM	x	x	15µM
Cc1ccc(/C(N)=N/OC(=O)CCC2CCCC2)cc1	n	n	n	n	15µM
CCOC(=O)c1c(C)[nH]c(C(=O)Nc2ccc3c(c2)OCO3)c1C	3.98µM	3.55µM	x	n	4.78µM
CCc1ccc(-c2nc(SCC(=O)N(C)C3CCS(=O)(=O)C3)n[nH]2)cc1 (stereo not drawn)	n	n	x	x	u
COc1ccc(OC)c(CNS(=O)(=O)c2ccc(-c3cc(C(F)(F)F)on3)s2)c1	x	x	x	x	n
CCCCC(=O)NC(=S)Nc1cc(C(=O)O)ccc1OC	n	n	n	n	n
CCNC(=O)Nc1nc2ccccc2s1	u	4µM	14µM	n	24µM
CCc1ccc(OCCSc2nc(-c3cccc(C)c3)nc3cc(=O)[nH]n23)cc1	x	x	x	x	n
COc1ccc(/C=C/c2ccc3cccc(O)c3n2)cc1Br	n	u	x	x	6.01µM
CCc1nnc(NC(=O)c2ccc3ncsc3c2)s1	u	u	x	x	24µM
Cc1nc2c(C)cccc2cc1C(=O)N/N=C/c1ccc(N(C)C)cc1	n	n	u	n	u
COC(=O)/C(=C1\OC(=O)C(c2ccccc2)C1=O)c1ccccc1 (stereo not drawn)	x	x	13µM	n	x
O=C(Nc1cc(Cl)cc(Cl)c1)c1cc(S(=O)(=O)NC2CCCC2)ccc1F	x	x	x	x	n
O=C(Nc1ccc2c(c1)OCCO2)c1cc2ccccc2o1	0.45µM	0.89µM	1.3µM	n	1.1µM
COCc1nnc(NC(=O)c2ccc(OC)cc2OC)s1	2.51µM	2.51µM	11.2µM	n	8.49µM
COc1cccc(-c2noc(-c3cccs3)n2)c1	1µM	u	13µM	n	2.1µM
SMILES	Rab9 prom act	NPC1 promoter act	SMN2 splice up	KinaseGlo FLuc	FLuc modulator
O=C(Nc1ccc2c(c1)OCO2)c1ccc(=O)[nH]n1	u	n	x	x	u
Cc1ccc(SCN2CCCCC2)cc1 (tested in a mixture with another compound)	x	x	n[9.22 µM]	n[7.66 µM]	x
CC(C(=O)NC1C=CS(=O)(=O)C1)N1C(=O)/C(=C\c2ccccc2)SC1=S (stereo not drawn)	n	n	x	x	u
Cc1cccc(/N=C/c2c(O)c3ccccc3oc2=O)n1	n	n	n	u	5.4µM
COc1ccccc1CNC(=O)c1cnn(-c2ccc(F)cc2F)c1C1CCN(C(=O)OC(C)(C)C)CC1	x	x	x	x	n
Cc1ccc(CS(=O)(=O)c2ccccc2-c2nnc(-c3ccc(Cl)cc3)o2)cc1	n	n	n	n	n
COc1ccc(CNc2nc(NCc3ccc(OC)c(OC)c3)n(C(=O)c3cccs3)n2)cc1OC	n	n	n	n	10.7µM
O=C(Nc1cccc(O)c1)c1c(O)c2ccccc2[nH]c1=O	u	u	x	x	3.79µM
Cc1cc(C)cc(OCC(=O)NC(Cc2c[nH]c3ccccc23)C(=O)O)c1 (stereo not drawn)	x	x	n	x	u
Cc1ccc(-c2cn3c(n2)sc2cc(C(=O)NC4CCCc5ccccc54)ccc23)cc1 (stereo not drawn)	x	x	x	x	n
Cc1cccc(C(=O)Nc2cccc(C(=O)NC3CCCC3)c2)c1	n	n	x	x	u
CC(=O)Nc1ccc(N=Cc2ccc(OCc3ccccc3)cc2)cc1	n	n	u	n	24µM
COc1cc(C2CC(=O)Nc3ccc4ccccc4c32)ccc1OC(=O)C(C)C (stereo not drawn)	x	x	n	x	n
CCN(CC)C(=O)c1cccc2c1C(=O)c1ccccc1-2	n	n	n	n	n

Source: PubChem BioAssay (National Center for Advancing Translational Sciences (NCATS))
